# Measurements taken from PMC4552634, “A New Set of Chemical Starting Points with Plasmodium falciparum Transmission-Blocking Potential for Antimalarial Drug Discovery” (PLoS ONE, 2015).
# Where two headings read alike, the source gives them in different places. Out of some 13,000 compounds screened, about 3,200 (25%) showed an effect of 50% or more. Some of the results follow.
# Test system: P. falciparum stage V gametocytes
# Parameters: BacTiter-Glo ATP luminescence viability of purified stage V gametocytes in 384-well plates, per cent inhibition versus DMSO
# Details: 48 h, 5 µM, inhibitor
SMILES,% Inhibition,% Inhibition (% Inhibition)
Cc1cccc2nc(-c3ccc(-c4cccc(CN5CCC(N)C5)c4)s3)[nH]c12.O=C(O)C(F)(F)F (stereo not drawn) [TCMDC-133873],89.08%,
Cc1cccc2[nH]c(-c3ccc(-c4cccc(CNCCc5ccncc5)c4)cc3)nc12 [TCMDC-132850],-15.09%,
N#CCCn1nc(-c2ccc(Cl)cc2)c2c(c1=O)CCCC2 [TCMDC-123668],-3.378%,
COc1ccccc1N1CCN(CCCCNC(=O)c2ccc(NC(=O)c3cc(Cl)cc(Cl)c3)cc2)CC1 [TCMDC-138236],3.866%,
CCOC(=O)C1=C(C)NC(Cn2ccnc2)=C(C(=O)OCC)C1c1ccc(C(C)(C)C)cc1 (centres unmarked) [TCMDC-138170],12.53%,
O=C(CSc1nn(-c2ccccc2)c(=S)s1)c1c[nH]c2ccccc12 [TCMDC-124894],95.1%,
CN1CCN(CCCNc2ncc3c(-c4ccc(NC(=O)Nc5cc(C(F)(F)F)ccc5F)c(F)c4)nn(C)c3n2)CC1 [TCMDC-141611],81.4%,
CCc1c(C)nc(-n2nc(C)cc2NC(=O)c2ccc(OC)cc2OC)[nH]c1=O [TCMDC-124937],1.355%,
COc1ccccc1N1CCN(CCCCNC(=O)c2ccc(NC(=O)c3cc4ccccc4o3)cc2)CC1 [TCMDC-138115],-10.75%,
O=C(C1CC1c1ccccc1)N(Cc1ccc(-c2ccc(CNCCc3ccccc3)cc2)cc1)C1CCNCC1 (stereo not drawn) [TCMDC-141443],108.5%,
COc1ccc(-c2ccc(NC(=O)c3cccc(C#N)c3)cc2)cc1CN1CCC(O)CC1 [TCMDC-132534],-38.76%,
Cc1cccc2[nH]c(-c3cccc(-c4cccc(NC(=O)c5cnn6cccnc56)c4)c3)nc12 [TCMDC-136867],-0.6551%,
CC(=O)NC(c1cccs1)c1cc(Cl)c2cccnc2c1O (stereo not drawn) [TCMDC-125548],90.83%,
c1ccc(C2CCC(N3CCC(N4CCCC4)CC3)CC2)cc1 (stereo not drawn) [TCMDC-124349],3.112%,
COc1ccc(CCON2C(N)=NC(N)=NC2(C)C)cc1OC [TCMDC-131738],-1.929%,
Cc1ccc(/C=C/C(=O)NC2CCC(CN3CCC(c4c[nH]c5ccccc45)CC3)CC2)cc1 (centres unmarked) [TCMDC-139717],,80.48%
O=C(Nc1cccc(N2CCC(NCCCn3ccnc3)CC2)c1)c1cccc(C(F)(F)F)c1 [TCMDC-124663],36.86%,
Cc1ccc(/C=C/C(=O)NC2CCC(CN3CCC(c4c[nH]c5ccccc45)CC3)CC2)cc1C (centres unmarked) [TCMDC-139760],,36.59%
CCNc1cc(C(=O)N[C@@H](Cc2ccccc2)[C@H](O)CNC2CC3CCC2C3)cc(N2CCCCS2(=O)=O)c1 (stereo partly drawn) [TCMDC-135107],91.01%,
Cc1cc2c(cc1Cl)N(C(=O)Nc1cc(F)cc(-c3cncnc3)c1)CC2 [TCMDC-139052],-4.717%,
Cc1ccc(C)c(C=CC(=O)NC2CCC(CN3CCC(c4c[nH]c5ccccc45)CC3)CC2)c1 (centres unmarked) [TCMDC-139904],,66.94%
CC(C)CC1c2[nH]c3ccccc3c2CCN1C(=O)CCc1ccccc1 (centres unmarked) [TCMDC-123996],-45.79%,

SMILES,% Inhibition,% Inhibition (% Inhibition)
Oc1ccc2ccccc2c1CNC1CCCCCC1 [TCMDC-137607],9.064%,
CC(=NNC(=S)NC(C)(C)C)c1ccccn1 [TCMDC-137783],15.81%,
COc1ccc2ncc(F)c(C(O)CN3CCC(NCc4ccc5c(n4)NC(=O)CO5)CC3)c2c1 (centres unmarked) [TCMDC-135531],,14.63%
O=C(Nc1ccc(Cl)cc1)NC1CCN(CCCCCNC(=O)C2CC2c2ccc(Cl)c(Cl)c2)CC1 (centres unmarked) [TCMDC-136251],-16.96%,
CC(CN)OCn1cnc2c(N)ncnc21 (centres unmarked) [TCMDC-137691],4.807%,
NC(=NCc1ccc(O)cc1)Nc1nc(-c2ccc(OCCCn3ccnc3)cc2)cs1 [TCMDC-138936],-10.17%,
Cc1nc2ccc3ccc(CNc4ccc(C(=O)N[C@@H](CCC(=O)O)C(=O)O)cc4)cc3c2c(=O)[nH]1 [TCMDC-137629],7.462%,
CCOc1cc(C(=O)Nc2ccc3nc(N4CCN(C)CC4)cc(C)c3c2)cc(OCC)c1OCC [TCMDC-123589],-11.34%,
O=C(NCCc1ccc(Cl)c(Cl)c1)c1ccc(CNC(=O)c2ccc(O)c(-c3ccc(Cl)c(Cl)c3)c2)cc1 [TCMDC-140872],8.428%,
C=CCOc1ccc(Cc2cnc(N)nc2N)cc1CCC [TCMDC-137639],-18.38%,
CC(=O)c1ccc(-c2ccccc2)s1 [TCMDC-123882],-10.02%,
Cc1ccc(/C=C/C(=O)NC2CCC(CN3CCC(c4c[nH]c5ccccc45)CC3)CC2)cc1 (centres unmarked) [TCMDC-139702],,110%
COc1ccccc1/C=C/C(=O)N(C)C1CCN(CCCCCNC(=O)/C=C/c2ccc(Cl)c(Cl)c2)CC1 [TCMDC-139985],9.126%,
CCc1ccc2c(c1O)CCN(C)C2Cc1ccccc1Cl (stereo not drawn) [TCMDC-137165],18.04%,
CCOc1ccccc1C=CC(=O)Nc1ccc2nc(N3CCN(C)CC3)cc(C)c2c1 [TCMDC-123801],-1.147%,
COCCOc1nc(N)nc2ncc(Cc3cc(OC)ccc3OC)c(C)c12 [TCMDC-137754],36.3%,
COc1ccc(CNCc2ccccc2)cc1-c1ccc(S(=O)(=O)NCCN2CCCC2)s1 [TCMDC-132257],102.1%,
CCOC(=O)c1ccc(NC(=O)NNC(=O)c2ccc(CCN3CCC(c4nc(COCC(F)(F)F)c(-c5ccc(F)cc5)o4)CC3)cc2)cc1 [TCMDC-131907],11.96%,
O=[N+]([O-])c1ccc(Oc2c(Cl)cc(S(=O)(=O)N3CCC(CN4CCC(c5c[nH]c6ccccc56)CC4)CC3)cc2Cl)c(Cl)c1 [TCMDC-140169],-22.29%,
COc1cc(NC2CCCC(NCc3cn(S(=O)(=O)c4ccccc4)c4ccccc34)C2)nc2ccccc12 (centres unmarked) [TCMDC-140505],77.87%,
O=C(Nc1ccc(-c2ccc(-c3nc4ccc(C(F)(F)F)cc4[nH]3)cc2)cc1)Nc1ccc(F)c(F)c1F [TCMDC-133223],-19.68%,
COc1cccc(C(=O)NCc2n[nH]c(=S)n2-c2ccc(Cl)c(Cl)c2)c1 [TCMDC-123816],81.2%,

SMILES,% Inhibition,% Inhibition (% Inhibition)
CC(=O)c1ccc2c(c1)C(NC(=O)c1cccc(Cl)c1Cl)C(CO)C(C)(C)O2 (centres unmarked) [TCMDC-138988],-12.37%,
COc1c(CN2CCCC2)cccc1-c1cc2c(-c3ccc(C(=O)O)c(C(C)C)c3)ccnc2[nH]1 [TCMDC-135050],69.12%,
CC(=O)c1ccccc1OCCSc1nnc(Cc2cccs2)n1C1CCCCC1 [TCMDC-123554],-19.51%,
Cc1[nH]c(C)c(-c2ccc(-c3ccc(OC(F)(F)F)cc3)cc2)c(=O)c1Br [TCMDC-134726],85.61%,
O[C@H](c1cc(C(F)(F)F)nc2c(C(F)(F)F)cccc12)[C@@H]1CCCCN1 [TCMDC-123920],23.74%,
CC(C)(C)Oc1ccc(NC(=O)c2ccccc2O)cc1 [TCMDC-137700],29.92%,
Cc1ccc(C)c(C=CC(=O)NC2CCC(CN3CCC(c4c[nH]c5ccccc45)CC3)CC2)c1 (centres unmarked) [TCMDC-139916],,-2.713%
Fc1ccc(CNc2nc(-c3ccc(F)c(C(F)(F)F)c3)n(-c3cccc(C(F)(F)F)c3)n2)cc1 [TCMDC-133543],-1.205%,
Fc1ccc2[nH]c(-c3cccc(-c4ccc(CN5CCC(CCN6CCCCC6)CC5)cc4)c3)nc2c1 [TCMDC-133940],104.4%,
CCN(CC)S(=O)(=O)c1ccc(C=CC(=O)Nc2cc(Cl)ccc2N2CCOCC2)cc1 [TCMDC-125117],28.22%,
COc1ccc(-n2ncc(C(=O)N3CCC4(C3)C(=O)N(c3ccccc3)c3ccccc34)c2C)cc1 (centres unmarked) [TCMDC-134122],-6.778%,
CC(C)CCN(Cc1cncn1Cc1cccc(C(F)(F)F)c1)C(=O)c1cncc(-c2ccccc2)c1 [TCMDC-132458],37.01%,
c1ccc(CNCc2ccc(-c3cccc(-c4nc5ccccc5[nH]4)c3)cc2)cc1 [TCMDC-132545],18.29%,
Cc1ccc2[nH]c(-c3ccc(C(=O)NC4CCN(Cc5ccccc5)CC4)cc3)nc2c1C [TCMDC-140449],4.358%,
Cc1cccc2nc(-c3cccc(-c4ccc(CNCCCN5CCCC5=O)cc4)c3)[nH]c12.O=C(O)C(F)(F)F [TCMDC-132753],7.956%,
CN(C)CCN(Cc1ccccc1-c1ccc(CNCCc2ccccc2)cc1)C(=O)c1ccccc1 [TCMDC-140532],112.9%,
Cn1nc(-c2ccccc2F)c2cc(C(=O)Nc3cccnc3)sc21 [TCMDC-123581],-8.367%,
CS(=O)(=O)c1ccc(-c2cc(C(F)(F)F)nc(N[C@@H]3CCCC[C@H]3OCc3ccccc3)n2)cc1 [TCMDC-138567],-4.461%,
COc1cccc(CCc2ccc(O)c3c2C[C@H]2C[C@H]4[C@H](N(C)C)C(=O)C(C(N)=O)=C(O)[C@@]4(O)C(=O)C2=C3O)c1 [TCMDC-138636],7.419%,
Cc1cc(NCc2ccccc2)nc(NCc2ccccc2)n1 [TCMDC-123662],26.39%,
Cc1cccn2c(=O)c3cc(C(=O)NC(C)c4ccccc4)c(=N)n(CCc4ccccc4)c3nc12 (centres unmarked) [TCMDC-124469],-59.42%,
